The full list was thinned out, with hits kept by preference.
Methyltransferases = Primary Screen for Target Class Profiling of Small Molecule Inhibitors of Methyltransferases. purified enzyme, MTase-Glo SAH luminescence; stronger effect = lower value. calls only at 40 µM. 25,000 compounds, 3.9% hits; call rule not given here
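Each enzyme was assayed with SAM and its substrate. SAH formation detected by MTase-Glo luminescence; single-point 40 uM screen[…].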
Calls only; – = inactive; + = active, no number; ! = a repeat was not active.

SMILES	Methyltransferases
Cc1c(Cl)cccc1N1C(=O)c2cc3ccccc3n2CC1(C)C(=O)NCCC(C)C (stereo unspecified)	–
Cc1ccc(CN2C(=O)c3cc4oc(C)cc4n3CC2(C)C(=O)NC2CCCCCC2)cc1 (stereo unspecified)	–
Cc1ccc(Cn2c(=O)c3ccc(C(=O)NC(C)C)cc3n3c(SCC(=O)NC(C)C)nnc23)cc1	–
CC1=C2C[C@@]3(C)C(CCC[C@@H]3C)C(O)C2OC1=O (stereo partly specified)	–
CC1CCN(S(=O)(=O)c2ccc3c(c2)oc(=O)n3CC(=O)N2CCN(C3CCCCC3)CC2)CC1	–
CCOCCCNc1nc2c(S(=O)(=O)c3c(C)cc(C)cc3C)nnn2c2ccccc12	–
Cc1cccc(NC(=O)N2CCn3cccc3C2Cc2ccccc2)c1 (stereo unspecified)	–
CC1CCC(NC(=O)C2(C)Cn3c(nc4ccccc43)C(=O)N2Cc2ccc(F)cc2)CC1 (stereo unspecified)	–
Cc1ccc(Cn2c(=O)c3ccccc3n3c(CCC(=O)N4CCN(c5ccccn5)CC4)nnc23)cc1	–
Cc1cc2c(cc1S(=O)(=O)NCc1ccccc1)n(C)c(=O)n2C	–
CCC(NS(=O)(=O)c1cc(-n2cccn2)ccc1OC)C1CC(O)C1 (stereo unspecified)	–
Cc1cccc([C@H]2Nc3ccc(S(=O)(=O)Nc4cc(C)ccc4C)cc3[C@H]3C=CC[C@H]32)c1	–
O=c1c2ccccc2n2c(=O)n(Cc3ccc(F)cc3Cl)nc2n1Cc1ccccc1	–
Cc1ccc(C)c(N2CCN(CCN3C(=O)c4ccc(-c5ccco5)n4CC3(C)C(=O)NC3CCCC3)CC2)c1 (stereo unspecified)	–
CCOC(=O)c1cc2n(n1)CC(C)(C(=O)NCc1ccccc1)N(c1cc(C)cc(C)c1)C2=O (stereo unspecified)	–
COc1cc(/C=C/C(=O)O[C@H]2[C@H](OC(=O)/C=C/c3cc(OC)c(O)c(OC)c3)O[C@H](CO[C@@H]3O[C@H](CO)[C@@H](O)[C@H](O)[C@H]3O)[C@@H](O)[C@@H]2O)ccc1O	+
COC1OC(=O)C2=C1C1(C)CCCC(C)(C)C1CC2O (stereo unspecified)	–
Cc1cc(C)c(S(=O)(=O)NCCn2c(-c3ccccc3)nc3ccccc32)cc1C	–
CC1(C(=O)NCc2ccccc2)Cn2c(cc3ccccc32)C(=O)N1CCCc1ccccc1 (stereo unspecified)	–
CCc1nc(NC(=O)Cn2nc3c(cc2=O)CCCC3)sc1C	–
C=C1CC2OC(=O)C(=C)C2C(OC(=O)/C(C)=C\C)CC2(C)OC1=CC2=O (stereo unspecified)	–
CC1CCC(NC(=O)C2(C)Cn3c(cc4sccc43)C(=O)N2C2CCCCC2)CC1 (stereo unspecified)	–
CN1C(=O)c2cc(C(=O)NCc3ccc(F)cc3)nn2CC1(C)C(=O)NCc1ccccc1 (stereo unspecified)	–
CCOc1ccccc1CN1C(=O)c2cc3ccc(OC)cc3n2CC1(C)C(=O)NC1CCCCC1 (stereo unspecified)	–
COc1ccc(CNc2nc3c(S(=O)(=O)c4ccc(Cl)cc4)nnn3c3ccccc23)cc1	–
SMILES	Methyltransferases
CCOC(=O)C(Cc1c[nH]c2ccccc12)NC(=O)c1ccccc1Cl (stereo unspecified)	–
COc1ccc(CNC(=O)c2cc3n(n2)CC(C)(C(=O)NC2CCCCC2)N(C)C3=O)c(OC)c1 (stereo unspecified)	–
CCOc1ccc(-c2ccc(Cn3c(CC(C)(C)C(=O)O)c(SC(C)(C)C)c4cc(OCc5ccc(C)cn5)ccc43)cc2)cn1	+
COc1ccc(N2CCN(S(=O)(=O)c3ccc4c(c3)n(C)c(=O)n4C)CC2)cc1	–
CC1(C(=O)NC2CCCCCC2)Cn2c(ccc2-c2ccco2)C(=O)N1Cc1cccc(Cl)c1 (stereo unspecified)	–
CCOc1ccccc1Nc1nc2c(S(=O)(=O)c3ccccc3)nnn2c2ccccc12	–
CC1(C(=O)NC2CCCCC2)Cn2nc(-c3ccco3)cc2C(=O)N1Cc1ccccc1F (stereo unspecified)	–
CCS(=O)(=O)N(Cc1cccnc1)c1cccc(-c2ccc(C#N)cc2)c1	–
NC[C@@](O)(c1ccc(Cl)cc1)c1ccc(-c2cn[nH]c2)cc1	+
Cc1cc(C)cc(Nc2nc(C)cc(=O)n2CC(=O)Nc2cccc(C(F)(F)F)c2)c1	–
CC(C)c1ccc(CC(=O)N2CCCc3ncc(C(=O)NCCc4c[nH]c5ccccc45)cc32)cc1	–
O=C(Cn1ccc2cc(S(=O)(=O)N3CCCC3)ccc21)NC1CCCC1	–
COC(=O)c1ncn2c1C(=O)N(Cc1ccc(OC(C)C)cc1)C(C)(C(=O)NC1CCCC1)C2 (stereo unspecified)	–
CC(CCc1ccc(O)cc1)NCCc1ccc(O)c(O)c1 (stereo unspecified)	–
Cc1ccc(CN2C(=O)c3cc4sccc4n3CC2(C)C(=O)NC2CCC(C)CC2)cc1 (stereo unspecified)	–
CCN(CC)C(=O)c1ccc(Nc2nc(OCC3CCCCC3)c3[nH]cnc3n2)cc1	+
Cc1cccc(Cn2nc3n(CCC(C)C)c(=O)c4ccc(C(=O)NCC(C)C)cc4n3c2=O)c1	–
CCC(C)NC(=O)c1ccc2c(=O)n(CCC(C)C)c3nn(Cc4cccc(F)c4)c(=O)n3c2c1 (stereo unspecified)	–
COc1cc(/C=C/C(=O)OC[C@H]2O[C@H](O[C@]3(CO)O[C@H](CO)[C@@H](O)[C@@H]3O)[C@H](O)[C@@H](O)[C@@H]2O)cc(OC)c1O	–
CC1(C(=O)NC2CCCCCC2)Cn2c(ccc2-c2ccco2)C(=O)N1Cc1ccc(Cl)cc1 (stereo unspecified)	–
c1ccc(CCCN2CC[C@H](c3nc4ccccc4s3)C2)cc1	–
Cc1cccc(-c2nnc3n(CCc4ccccc4)c(=O)c4ccccc4n23)c1	+
CC/C=C\CCO[C@@H]1O[C@H](CO)[C@@H](O)[C@H](O)[C@H]1O	+
CC(C)c1cc2c(c(O)c1O)[C@@]13CCCC(C)(C)C1[C@@H](O)[C@@H]2OC3=O (stereo partly specified)	+
CCOC(=O)c1cc2n(n1)CC(C)(C(=O)NCc1ccc(Cl)cc1)N(c1ccc(F)cc1)C2=O (stereo unspecified)	–
SMILES	Methyltransferases
CCN(CC)C(=S)SSC(=S)N(CC)CC	+
C=C1C(=O)OC2CC(C)C(CCC(C)O)=CCC12 (stereo unspecified)	+
COc1ccc(C(O)C(C)OC2OC(CO)C(O)C(O)C2O)cc1 (stereo unspecified)	–
COc1ccc2[nH]cc(C(=O)Cn3nc4n(Cc5ccccc5)c(=O)c5ccccc5n4c3=O)c2c1	–
CC(=O)N1CC2(CCCN2Cc2cccc(C(N)=O)c2)Cc2ccccc21 (stereo unspecified)	–
CCC(=O)N1CCN(c2ccc(-n3c(=O)ccc4cnc5ccc(-c6cnc7ccccc7c6)cc5c43)cc2C(F)(F)F)CC1	–
Cc1ccc(C(=O)Nc2ccc(S(=O)(=O)O)c3cc(S(=O)(=O)O)cc(S(=O)(=O)O)c23)cc1NC(=O)c1cccc(NC(=O)Nc2cccc(C(=O)Nc3cc(C(=O)Nc4ccc(S(=O)(=O)O)c5cc(S(=O)(=O)O)cc(S(=O)(=O)O)c45)ccc3C)c2)c1	+
Cc1c[nH]c2ncnc(N3CCC(CN)(C(=O)Nc4cccc(OC(=O)N(C)C)c4)CC3)c12	+
CCOc1ccccc1CN1C(=O)c2cc3sccc3n2CC1(C)C(=O)NC1CCC(C)CC1 (stereo unspecified)	–
COc1ccc(Cl)cc1NS(=O)(=O)c1ccc2c(c1)n(C)c(=O)n2C	–

Compound activity as filed in PubChem BioAssay.
